From PubChem BioAssay (Tox21)
Results filed as inconclusive are left out. Where a call stands in place of a potency, no number is given. Unmarked numbers belong to inactive results. Calls of active or inactive are those of the source. Calls come from the whole dose curve; as a rule, active = well fitted inhibition curve with a large enough effect in the repeat runs; inconclusive = weak or mixed curves; inactive = no such curve, though single readings can be large or run the other way.

target: Cytochrome P450 3A4 (Homo sapiens) (UniProt P08684); test: Cytochrome P450 Family 3 Subfamily A Member 4 (CYP3A4) small molecule antagonists: luciferase reporter qHTS assay (AID 1671201); conditions: P450-Glo CYP3A4 enzyme, luciferin luminescence, 1 h; series mostly up to 115 µM; note: nearly all actives have a fitted effect of over 50% in size
Source text: National Center for Advancing Translational Sciences [NCATS]
U.S. Environmental Protection Agency [EPA]
National Institutes of Environmental Health Sciences [NIEHS]
National Toxicology Program [NTP]
U.S. Food and Drug Administration [FDA]
Cytochrome P450 (CYP) enzymes are membrane-bound hemeproteins that play a key role in metabolism of drugs and xenobiotics. Evaluation of the effect of chemicals on CYP isozymes is useful to minimize the adverse drug reactions and toxicities in drug development process. Tox21 chemicals were tested for their effect on CYP enzyme activities by using P450-Glo (TM) screening systems (Promega Corporation, Madison, WI). These systems provide a luminescent method containing proluciferin substrates and are converted to luciferin products by CYP isozymes. The luciferin products formed are detected with a luciferin detection reagent, and the amount of light produced is proportional to CYP activity. P450-Glo (TM) CYP3A4 screening system (Catalog. No. V9910) was used to detect the compounds that interfere in CYP3A4 activity. The positive control compound used for CYP3A4 assay is ketoconazole (Sigma-Aldrich, St. Louis, MO).
Tox21 Assay Protocol Summary:
Two ul of enzyme-substrate mix was dispensed into medium binding white/solid 1536-well plates (Greiner Bio-One North America Inc., Monroe, NC) using a BioRaptr Flying Reagent Dispenser (FRD, Beckman Coulter, Brea, CA). Compounds dissolved in DMSO and positive control (ketoconazole) were transferred to the assay plates at 23 nl using a Pintool station (Wako, San Diego, CA). The assay plates were incubated at room temperature for 10 min. Then 2 ul of NADPH regeneration solution was added to each well of the assay plates using an FRD and incubated at room temperature for 1 h. The reaction was stopped by adding 4 ul of detection reagent using an FRD and after 20 min incubation at room temperature the luminescence signal was measured using a ViewLux plate reader (Perkin Elmer, Shelton, CT). Data were expressed as relative luminescence units.
Potency is the fitted concentration of half-maximal effect.

Cytochrome P450 3A4 (Homo sapiens), sequence (P08684 whole entry, looked up): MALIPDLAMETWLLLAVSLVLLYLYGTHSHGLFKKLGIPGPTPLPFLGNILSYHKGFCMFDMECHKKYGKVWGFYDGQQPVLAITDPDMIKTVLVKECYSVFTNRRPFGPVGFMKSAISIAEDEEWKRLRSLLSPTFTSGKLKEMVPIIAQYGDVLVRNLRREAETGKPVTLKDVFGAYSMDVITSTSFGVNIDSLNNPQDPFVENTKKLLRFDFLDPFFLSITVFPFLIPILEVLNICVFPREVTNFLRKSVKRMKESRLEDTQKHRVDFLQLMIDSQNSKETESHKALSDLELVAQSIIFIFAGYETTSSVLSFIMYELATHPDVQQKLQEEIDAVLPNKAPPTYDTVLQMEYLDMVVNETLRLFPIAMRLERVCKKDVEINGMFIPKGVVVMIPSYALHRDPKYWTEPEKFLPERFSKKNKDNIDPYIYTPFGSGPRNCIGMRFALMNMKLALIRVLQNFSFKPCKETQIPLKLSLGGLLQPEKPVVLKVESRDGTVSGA

Q: How did the activity change, negative = inhibition turn out when `CCC(Cl)CC(Cl)C(Cl)C(Cl)C(Cl)C(C)Cl` (stereo not given) was run?
A: Its activity change, negative = inhibition is 36.6% [at 23.6 µM].

Q: For `C=CCOC(=O)COCCC(C)C`, which Potency is on record?
A: The Potency was “inactive”.

Q: `O=C1NC(=O)c2cccc3cccc1c23` was tested. Which Potency did it give?
A: Its Potency is “inactive”.

Q: `O=C(O)c1cc(Cl)cc(Cl)c1O` was tested. Which Potency did it give?
A: The Potency was “inactive”.

Q: How did the Potency turn out when `Nc1ccn([C@H]2CS[C@@H](CO)O2)c(=O)n1` was run?
A: The Potency was “inactive”.

Q: With `O[C@@H](CNC[C@H](O)[C@H]1CCc2cc(F)ccc2O1)[C@@H]1CCc2cc(F)ccc2O1` as the molecule, how does the Potency read?
A: Its Potency is “inactive”.

Q: Which Potency does the source give for `CC(=O)OCC(=O)[C@@]1(OC(C)=O)[C@@H](C)C[C@H]2[C@@H]3C[C@H](F)C4=CC(=O)C=C[C@]4(C)[C@@]3(F)[C@@H](O)C[C@@]21C` here?
A: The Potency was “inactive”.

Q: With `Nc1ccc(NC(=O)c2ccc(N)cc2)cc1` as the molecule, how does the Potency read?
A: Its Potency is 5.65 µM (active).

Q: For `CCCCCCC(O)CCCCCCCCCCC(=O)OC` (stereo not given), which Potency is on record?
A: Its Potency is “inactive”.

Q: How did the Potency turn out when `CCSC(=O)N(CC)CC` was run?
A: Its Potency is “inactive”.

Q: `O=C(O)CCCc1c[nH]c2ccccc12` was tested. Which Potency did it give?
A: Its Potency is “inactive”.

Q: `CCOc1ncc(F)c(=O)[nH]1` was tested. Which Potency did it give?
A: The Potency was “inactive”.

Q: `O=C1OC(=O)c2c(Br)c(Br)c(Br)c(Br)c21` was tested. Which Potency did it give?
A: Its Potency is “inactive”.

Q: How did the Potency turn out when `O=S(=O)(Cl)c1c(Cl)cccc1Cl` was run?
A: The Potency was “inactive”.

Q: For `COc1ccc(CCN(C)CCCN2CCc3cc(OC)c(OC)cc3CC2=O)cc1OC`, which Potency is on record?
A: The Potency was “inactive”.

Q: Which Potency does the source give for `CC(C)(C(=O)c1cccnc1)c1cccnc1` here?
A: The Potency was 0.389 µM (active).

Q: For `CCOC(=O)C(C)O` (stereo not given), which Potency is on record?
A: The Potency was “inactive”.

Q: `CC(C)C1CCC(C(=O)N[C@H](Cc2ccccc2)C(=O)O)CC1` (stereo not given in full) was tested. Which Potency did it give?
A: Its Potency is “inactive”.

Q: How did the Potency turn out when `O=C(Oc1ccccc1)c1ccc2ccccc2c1O` was run?
A: The Potency was “inactive”.

Q: How did the Potency turn out when `O=C1c2ccccc2C(=O)c2c(O)ccc(O)c21` was run?
A: The Potency was “inactive”.

Q: `O=C1CC[C@@H](C(=O)O)N1` was tested. Which Potency did it give?
A: The Potency was “inactive”.

Q: For `O=C(O)CO`, which Potency is on record?
A: Its Potency is “inactive”.

Q: `CN=C(N)NC(=O)Nc1c(C)cccc1C` was tested. Which Potency did it give?
A: Its Potency is “inactive”.

Q: `OCC(CO)n1cnc(-c2ccc(F)cc2)c1-c1ccnc(Oc2ccccc2)n1` was tested. Which Potency did it give?
A: The Potency was “inactive”.

Q: How did the Potency turn out when `CCCCCCCCCCCCCC(=O)OCC(O)CO` (stereo not given) was run?
A: Its Potency is “inactive”.

Q: With `CC1=C2[C@@H]([C@H](C)CC[C@H]2/C=C(\C)C(=O)O)[C@H](O)C1` as the molecule, how does the Potency read?
A: Its Potency is “inactive”.

Q: For `COC1CCC=CO1` (stereo not given), which Potency is on record?
A: The Potency was “inactive”.

Q: Which Potency does the source give for `CCN(Cc1cccc(S(=O)(=O)O)c1)c1ccc(C(=C2C=CC(=[N+](CC)Cc3cccc(S(=O)(=O)O)c3)C=C2)c2ccccc2S(=O)(=O)[O-])cc1` here?
A: Its Potency is 14.2 µM (active).

Q: How did the Potency turn out when `COC(=O)c1sccc1S(N)(=O)=O` was run?
A: Its Potency is “inactive”.

Q: `CC1C(C)(C)C2=C(C(=O)CCC2)C1(C)C` (stereo not given) was tested. Which Potency did it give?
A: Its Potency is “inactive”.

Q: How did the Potency turn out when `CCc1ccc(C)cc1` was run?
A: The Potency was “inactive”.

Q: For `CC(C)N(C)C`, which Potency is on record?
A: Its Potency is “inactive”.

Q: How did the Potency turn out when `CC[C@@H](CO)NCCN[C@@H](CC)CO` was run?
A: The Potency was “inactive”.

Q: How did the Potency turn out when `CC(C(=O)O)c1ccc(C(=O)c2cccs2)cc1` (stereo not given) was run?
A: Its Potency is “inactive”.

Q: With `Oc1ccc2c(c1)Cc1ccccc1-2` as the molecule, how does the Potency read?
A: Its Potency is “inactive”.

Q: With `CCOC(=O)N1CCC(Nc2ccc(Cl)cc2N)CC1` as the molecule, how does the Potency read?
A: Its Potency is “inactive”.

Q: `NC(=O)CCCCC(N)=O` was tested. Which Potency did it give?
A: Its Potency is “inactive”.

Q: Which Potency does the source give for `O=CNNC=O` here?
A: Its Potency is “inactive”.

Q: `O=C(O)CCC(=O)c1ccc(-c2ccccc2)cc1` was tested. Which Potency did it give?
A: The Potency was “inactive”.

Q: Which Potency does the source give for `O=C(O)CNC(=O)c1ccccc1I` here?
A: The Potency was “inactive”.
